Where “and” joins values, the source holds several entries; their conditions need not be identical. Identical values can stand only once. Calls of active or inactive are those of the source. Rule for the calls: active = hit-call score of the fitted dose curve at least 0.9, where 1 is the maximum; inactive = score below 0.9.
Assay: BSK_LPS_SRB: Viability Assessment in the BioMAP Diversity Plus: LPS Assay (AID 2283079);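 note: fitted in both directions against DMSO so loss or gain of signal counts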
Conditions: primary human HUVEC with PBMC
Protocol: BSK_LPS is a cell-based, multiplexed-readout assay that uses umbilical vein endothelium and peripheral blood mononuclear cells, a human vascular primary cell co-culture, with measurements taken at 24 hours after chemical dosing in a 96-well plate.BSK_LPS_SRB is an assay component measured in the BSK_LPS assay. It measures 0.1% sulforhodamine related to cell death using Sulforhodamine staining technology.Data from the assay component BSK_LPS_SRB was analyzed into 1 assay endpoint. This assay endpoint, BSK_LPS_SRB, was analyzed with bidirectional fitting relative to DMSO as the negative control and baseline of activity. Using a type of viability reporter, gain or loss-of-signal activity can be used to understand changes in the signaling. Furthermore, this assay endpoint can be referred to as a primary readout, because this assay has produced multiple assay endpoints where this one serves a signaling function. To generalize the intended target to other relatable targets, this assay endpoint is annotated to the cell morphology intended target family, where the subfamily is cell conformation.
The levels of cell surface (or secreted, indicated by the prefix "s") biomarker endpoints were measured by ELISA. Overt cytotoxicity to cells in confluent adherent cultures (all systems other than the BT system) was assessed by measuring total protein levels using sulforhodamine B (SRB) staining in parallel cultures at the time of biomarker measurements, indicated as SRB endpoints. For proliferation assays for adherent cell types, individual cell types are cultured at sub-confluence and relative cell numbers quantified by SRB staining at time points optimized for each system (48 h: 3C and CASM3C systems; 72 h: BT and HDF3CGF systems; 96 h: SAg system). SRB was performed by staining cells with 0.1% SRB after fixation with 10% TCA and reading wells at 560 nm.Viability and proliferation of PBMC (T cells) was quantified by Alamar Blue reduction for the SAg and BT systems. For PBMC viability (referred to as PBMC Cytotoxicity within the assay endpoint names), cells were plated (75,000/well in a 96-well plate) and then chemical samples added for 1 h before addition of activators, SEB and TSST-1 (20 ng/mL final concentration each). Cells were incubated for 90 h. Then, Alamar Blue (20 uL/well) (Invitrogen, Cat DAL1100) was added for 6 h, and the plates were read with a fluorescence microplate reader at 546/580 nm (excitation/emission). For PBMC proliferation, cells were plated and activated as above but incubated for only 16 h prior to addition of Alamar Blue. Plates were read after 6 h.

Row | Compound | AC50 | outcome
1 | CC/C=C\C/C=C\C/C=C\CCCCCCCC(=O)OC | 27.8 µM (active) | –
2 | CC=C(C)C(C)=O | – | inactive
3 | CCCCCCCCCCCC(=O)N(C)CC(=O)O | – | inactive
4 | Cc1c(O)cccc1O | – | inactive
5 | C=CC(=O)OCC(C)OCC(C)OCC(C)OC(=O)C=C (stereo not given) | 22.9 µM (active) | –
6 | CC(C)CCCCCOC(=O)CS | – | inactive
7 | O=C1CCCCCCCCCCC1 | – | inactive
8 | CCOC(=O)C1=NN(c2ccc(Cl)cc2Cl)C(C)(C(=O)OCC)C1 (stereo not given) | – | inactive
9 | C=CC(=O)OCCCCCCCC(C)C | – | inactive
10 | CC1(C)CC(O)CC(C)(C)N1[O] | – | inactive
11 | CCN1CN(CC)CN(CC)C1 | – | inactive
12 | CC(c1cc(C(C)(C)C)cc(C(C)(C)C)c1O)c1cc(C(C)(C)C)cc(C(C)(C)C)c1O | – | inactive
13 | C[N+](C)(C)CCCNS(=O)(=O)C(F)(F)C(F)(F)C(F)(F)C(F)(F)C(F)(F)C(F)(F)C(F)(F)C(F)(F)F | 22.5 µM (active) and 33.8 µM (active) | –
14 | CCOC(=O)/C=C\C(=O)OCC | – | inactive
15 | CC(C)C(=O)OCCc1ccccc1 | – | inactive
16 | C=CC(=O)OCCCCCCOC(=O)C=C | 20 µM (active) | –
17 | Nc1ccc(C(=O)O)cc1 | – | inactive
18 | CCCCC1C(=O)N(c2ccccc2)N(c2ccccc2)C1=O | – | inactive
19 | C=CC(=O)NCOCCCC | – | inactive
20 | Nc1cccc(N)n1 | – | inactive

Row | Compound | AC50 | outcome
21 | c1ccc(Nc2cccc3ccccc23)cc1 | 31.5 µM (active) and 32.4 µM (active) | –
22 | Nc1nc(N)nc(-c2ccccc2)n1 | – | inactive
23 | CC/C=C\CCOC(=O)c1ccccc1O | 30.7 µM (active) | –
24 | C=C(C)C(=O)OCCCCCCCCCCCC | – | inactive
25 | COc1ccc(C(=O)/C(Br)=C\C(=O)O)cc1 | 27.9 µM (active) and 31 µM (active) | –
26 | Fc1ccc(Br)cc1 | – | inactive
27 | Oc1ccccc1Cc1ccccc1O | – | inactive
28 | Oc1ccc(/C=C/c2cc(O)cc(O)c2)cc1 | 20 µM (active) | –
29 | COC(OC)(C(=O)c1ccccc1)c1ccccc1 | – | inactive
30 | C=CCCCCCCCCC=O | – | inactive
31 | CCCC(C)C(=O)OCC (stereo not given) | – | inactive
32 | Oc1c(Cl)cc(Cl)c(Cl)c1Cl | 20 µM (active) | –
33 | Clc1cc(Cl)c(Cl)c(Cl)c1Cl | – | inactive
34 | O=C(O)C(F)(F)C(F)(F)C(F)(F)C(F)(F)C(=O)O | – | inactive
35 | CCc1cccc(C)c1N(C(=O)CS(=O)(=O)O)C(C)COC (stereo not given) | – | inactive
36 | O=C(Cl)c1c(Cl)c(Cl)c(C(=O)Cl)c(Cl)c1Cl | – | inactive
37 | CCCCCCOC(=O)CCCCC(=O)OCCCCCC | – | inactive
38 | CCCCCC1=CCCC1=O | – | inactive
39 | CCCCCCCCCCCC(C)=O | – | inactive
40 | c1ccc2c(c1)[nH]c1ccccc12 | – | inactive
